Measurements as given in the antibiotic and cytotoxicity screens of Wong et al. (2023).
Out of some 39,000 compounds screened, about 3,300 (8.5%) were called active. For the sample, actives were picked, then their nearest neighbours and some compounds at random.

Each molecule was assayed on HepG2 (assay: cytotoxicity call (relative viability < 0.9)). Conditions: 10 µM.
With C[C@@H]1CCCCO[C@@H](CN(C)C(=O)Nc2ccccc2)[C@@H](C)CN([C@@H](C)CO)C(=O)c2cc(NC(=O)c3ccccc3)ccc2O1 the cytotoxicity call was “inactive”. CC(C)CNC(=O)[C@@]1(c2ccc([N+](=O)[O-])cc2)CC(=O)N(CC23CC4CC(CC(C4)C2)C3)[C@@H]1c1ccc(CO)cc1I was tested, and the cytotoxicity call was “inactive”. COc1ccc(CNC(=O)C[C@H]2CC[C@@H]3[C@H](COc4ccc(NC(=O)C(C)C)cc4C(=O)N3C)O2)cc1 was tested, and the cytotoxicity call was “inactive”. For CN1CCN(C(=O)C[C@@H]2CC[C@H]3[C@@H](COC[C@H](O)CN3Cc3ccc(Oc4ccccc4)cc3)O2)CC1, the cytotoxicity call was “inactive”. For C[C@H]1CN([C@@H](C)CO)C(=O)c2cc(C#CC3(O)CCCC3)cnc2O[C@@H]1CN(C)C(=O)Cc1ccccc1, the cytotoxicity call was “inactive”. For C[C@@H]1CN([C@@H](C)CO)C(=O)c2cc(C#Cc3ccccc3F)cnc2O[C@H]1CN(C)S(=O)(=O)c1ccccc1F, the cytotoxicity call was “active”. C[C@@H]1CN([C@H](C)CO)S(=O)(=O)c2ccc(C#CCN(C)C)cc2O[C@H]1CN(C)S(C)(=O)=O was tested, and the cytotoxicity call was “inactive”. For C[C@@H]1CN([C@@H](C)CO)S(=O)(=O)c2ccc(C#CC3CC3)cc2O[C@H]1CN(C)C(=O)C1CCCCC1, the cytotoxicity call was “inactive”. O=C1C(O)=C(O)C(=O)C(O)=C1O was tested, and the cytotoxicity call was “active”. With C[C@@H]1CN([C@H](C)CO)C(=O)Cc2cc(NC(=O)NC3CCCCC3)ccc2O[C@H]1CN(C)Cc1ccc(-c2ccccc2)cc1 the cytotoxicity call was “active”. For O=C(/C=N/O)NCc1ccccn1, the cytotoxicity call was “active”. For Oc1ccc(Cl)c2c1CCC2, the cytotoxicity call was “inactive”. For C[C@H]1CCCCO[C@H](CN(C)Cc2ccc3c(c2)OCO3)[C@@H](C)CN([C@@H](C)CO)C(=O)c2cc(NC(=O)Nc3ccc4c(c3)OCO4)ccc2O1, the cytotoxicity call was “inactive”. In the case of c1cnc2nccn2c1, the cytotoxicity call is reported as “inactive”. For COc1ccc2c3c([nH]c2c1)[C@H](CO)N(C[C@]13CCN(CC1)Cc1cc(on1)-c1ccccc1)C(=O)Nc1ccc(cc1)F, the cytotoxicity call was “inactive”. COC(=O)Cc1c(C)[nH]c2ncnn2c1=O was tested, and the cytotoxicity call was “inactive”. With C[C@H](CO)N1C[C@H](C)[C@H](CN(C)S(=O)(=O)c2ccc(F)cc2)Oc2ccc(NC(=O)c3ccncc3)cc2C1=O the cytotoxicity call was “inactive”. With CCc1cccc(C)c1NC(C)=O the cytotoxicity call was “inactive”. In the case of C[C@@H]1CN([C@H](C)CO)C(=O)Cc2cc(NC(=O)C3CCCCC3)ccc2O[C@@H]1CN(C)Cc1ccc(-c2ccccc2)cc1, the cytotoxicity call is reported as “active”. For C[C@H]1CN([C@@H](C)CO)C(=O)c2cccc(NS(C)(=O)=O)c2O[C@H]1CN(C)S(=O)(=O)c1ccc(Cl)cc1, the cytotoxicity call was “inactive”. For Cc1ccc(S(=O)(=O)Nc2cccc3c2O[C@H](CN(C)S(=O)(=O)c2cccs2)[C@@H](C)CN([C@@H](C)CO)C3=O)cc1, the cytotoxicity call was “inactive”. For C[C@H]1CN([C@@H](C)CO)C(=O)Cc2cc(NC(=O)Nc3ccc4c(c3)OCO4)ccc2O[C@H]1CN(C)Cc1ccc(-c2ccccc2)cc1, the cytotoxicity call was “inactive”. With C[C@@H]1CCCCO[C@H](CN(C)Cc2ccc(C(F)(F)F)cc2)[C@@H](C)CN([C@H](C)CO)C(=O)c2cc(NC(=O)Nc3ccc(F)cc3)ccc2O1 the cytotoxicity call was “inactive”. COc1ccc2c3c([nH]c2c1)[C@@H](CO)N(C[C@]13CN(CC2CCCCC2)C1)C(=O)Nc1cccc(c1)F was tested, and the cytotoxicity call was “active”. COc1ccc2c3c([nH]c2c1)[C@@H](CO)N(C[C@]13CCN(CC1)Cc1cc(on1)-c1ccccc1)C(=O)Nc1ccc(cc1)F was tested, and the cytotoxicity call was “inactive”. In the case of COc1ccc(NC(=O)Nc2ccc3c(c2)C(=O)N([C@@H](C)CO)C[C@@H](C)[C@@H](CN(C)Cc2ccc(C(F)(F)F)cc2)OCCCC[C@H](C)O3)cc1, the cytotoxicity call is reported as “active”. In the case of C[C@@H]1CCCCO[C@H](CN(C)Cc2ccncc2)[C@H](C)CN([C@@H](C)CO)C(=O)c2cc(NC(=O)C3CCCCC3)ccc2O1, the cytotoxicity call is reported as “active”. With C[C@@H]1CCCCO[C@@H](CN(C)Cc2ccc(C(=O)O)cc2)[C@H](C)CN([C@@H](C)CO)C(=O)c2cc(NS(=O)(=O)c3cccs3)ccc2O1 the cytotoxicity call was “inactive”. In the case of COc1ccc(NC(=O)Nc2ccc3c(c2)C(=O)N([C@@H](C)CO)C[C@@H](C)[C@H](CN(C)S(=O)(=O)c2ccc(OC)cc2)OCCCC[C@H](C)O3)cc1, the cytotoxicity call is reported as “inactive”. With NCc1cccc2c1OCC2 the cytotoxicity call was “inactive”. In the case of COc1ccc(NC(=O)N(C)C[C@@H]2Oc3ccc(NC(=O)CCCCCC(=O)Nc4ccccc4N)cc3CC(=O)N([C@@H](C)CO)C[C@H]2C)cc1, the cytotoxicity call is reported as “inactive”. In the case of C[C@@H]1CCCCO[C@@H](CN(C)S(=O)(=O)c2ccc(F)cc2)[C@@H](C)CN([C@H](C)CO)C(=O)c2cc(NS(C)(=O)=O)ccc2O1, the cytotoxicity call is reported as “inactive”. With COc1ccc2c3c(n(c2c1)C)[C@@H](CO)N(C[C@]13CCN(CC1)CC1CCOCC1)C(=O)Cc1ccccn1 the cytotoxicity call was “inactive”. O=C(C[C@@H]1C=C[C@@H](NC(=O)c2cnccn2)[C@H](CO)O1)NCc1ccccc1F was tested, and the cytotoxicity call was “inactive”.
